Assay results as given in PubChem BioAssay (EPA / NIEHS).
Records with an inconclusive call do not appear. Calls of active or inactive are those of the source. Rule for the calls, unless noted: active = hit-call score of the fitted dose curve at least 0.9, where 1 is the maximum; inactive = score below 0.9.

Columns and labels:
[1] = molecular target: Paired box protein Pax-6 (Homo sapiens) (UniProt P26367); experiment: ATG_Pax6_CIS: Attagene CIS-FACTORIAL HepG2 Assay for human Paired Box 6 (PAX6) (AID 2282956); conditions: HepG2 CIS-FACTORIAL PAX6 reporter transcription, RNA readout; actives raise or lower the signal
In short: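 HepG2 cells transiently transfected with multiplexed cis-promoter reporter units (endogenous TF activity) were dosed for 24 h. Reporter mRNA was quantified by RT-PCR, 6-FAM labeling, HpaI digestion and capillary electrophoresis; bidirectional fitting versus DMSO baseline.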

[2] = ATG_PXRE_CIS: Attagene CIS-FACTORIAL HepG2 Assay for human Pregnane X Receptor Element (PXRE) (AID 2282957); conditions: HepG2 Attagene CIS-FACTORIAL PXRE reporter, mRNA; actives raise or lower the signal
In short: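 HepG2 cells transiently transfected with cis-element-driven multiplexed reporter units; after 24 h chemical exposure, reporter mRNA measured by RT-PCR, 6-FAM labelling, HpaI digestion and capillary electrophoresis. Bidirectional fitting relative to DMSO.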

[3] = ATG_PPRE_CIS: Attagene CIS-FACTORIAL HepG2 Assay for human Peroxisome Proliferator-activated Response Element (PPRE) (AID 2282958); conditions: HepG2 PPRE cis-element reporter, Attagene transcription factor profiling; actives raise or lower the signal
In short: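 HepG2 cells are transiently transfected with multiplexed cis-promoter reporter units to report endogenous PPAR activity. After 24 h dosing, reporter mRNA is read by RT-PCR and capillary electrophoresis. Fitting is bidirectional against DMSO.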

[4] = ATG_RORE_CIS: Attagene CIS-FACTORIAL HepG2 Assay for human RAR-related Orphan Receptor Element (RORE) (AID 2282959); conditions: HepG2 Attagene cis-factorial RORE reporter, mRNA; actives raise or lower the signal
In short: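 HepG2 cells carrying transiently transfected cis-regulated reporter units; RORE-driven reporter mRNA quantified 24 h post-dosing by RT-PCR, 6-FAM primer extension, HpaI digestion and capillary electrophoresis. Bidirectional fit versus DMSO.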

[5] = ATG_Sox_CIS: Attagene CIS-FACTORIAL HepG2 Assay for human SRY-box transcription factor (SOX) (AID 2282960); conditions: HepG2 Attagene cis-factorial SOX reporter, mRNA; actives raise or lower the signal
In short: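 HepG2 cells transiently transfected with multiple cis-regulated reporter units, then dosed for 24 h. Reporter mRNA quantified by RT-PCR, fluorescent labelling, HpaI digestion and capillary electrophoresis; bidirectional fit versus DMSO.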

[6] = molecular target: Transcription factor Sp1 (Homo sapiens) (UniProt P08047); experiment: ATG_Sp1_CIS: Attagene CIS-FACTORIAL HepG2 Assay for human Specificity Protein 1 (Sp1) (AID 2282961); conditions: HepG2 Sp1 cis-reporter transcription, actives raise or lower the signal
In short: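 HepG2 cells transiently transfected with multiplexed cis-regulated reporter constructs, chemical exposure 24 h. Reporter mRNA quantified by RT-PCR with capillary electrophoresis; bidirectional fit relative to DMSO.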

[7] = ATG_SREBP_CIS: Attagene CIS-FACTORIAL HepG2 Assay for human Sterol Regulatory Element Binding (SREBP) (AID 2282962); conditions: HepG2 Attagene cis-factorial SREBP reporter, mRNA; actives raise or lower the signal
In short: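 HepG2 cells transiently transfected with multiplexed cis-element reporter units report endogenous transcription factor activity. After 24 h of chemical exposure, reporter mRNA was quantified by RT-PCR, 6-FAM labelling, HpaI digestion and capillary electrophoresis; bidirectional fits used DMSO as baseline.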

[8] = molecular target: Signal transducer and activator of transcription 3 (Homo sapiens) (UniProt P40763); experiment: ATG_STAT3_CIS: Attagene CIS-FACTORIAL HepG2 Assay for human Signal Transducer and Activator of Transcription 3 (STAT3) (AID 2282963); conditions: HepG2, Attagene cis-factorial STAT3 reporter transcription; actives raise or lower the signal
In short: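 HepG2 cells transiently transfected with multiple cis-element-driven reporter units report endogenous transcription factor activity. After 24 h compound exposure, reporter mRNA is measured by RT-PCR, 6-FAM labelling, HpaI digestion and capillary electrophoresis. Fitted bidirectionally versus DMSO.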

[9] = ATG_TA_CIS: Attagene CIS-FACTORIAL HepG2 Assay for human TA Basal Promoter (AID 2282964); conditions: HepG2 Attagene CIS-factorial TA basal promoter reporter; actives raise or lower the signal
In short: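 Fluorescence from labelled RT-PCR reporter fragments, separated by capillary electrophoresis, gives the signal. Cells: HepG2 transiently carrying multiple reporter units, 24 h chemical dosing. Gain or loss relative to DMSO.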

[10] = ATG_TCF_b_cat_CIS: Attagene CIS-FACTORIAL HepG2 Assay for human T-Cell-Factor with beta-catenin (TCF/b-cat) (AID 2282965); conditions: HepG2 TCF/beta-catenin cis-reporter transcription, actives raise or lower the signal
In short: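 HepG2 cells transiently transfected with cis-promoter-driven multiplexed reporter units; reporter mRNA measured 24 h after dosing by RT-PCR, FAM labelling, HpaI digestion and capillary electrophoresis. Bidirectional fitting relative to DMSO baseline.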

[11] = ATG_TAL_CIS: Attagene CIS-FACTORIAL HepG2 Assay for human TAL Basal Promoter (AID 2282966); conditions: HepG2 Attagene cis-factorial TAL promoter reporter; actives raise or lower the signal;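 note: background control endpoint measuring basal TAL promoter reporter mRNA not a specific factor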
In short: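 HepG2 cells transiently transfected with multiplexed cis-promoter reporter units, dosed 24 h. Reporter mRNA quantified by RT-PCR, 6-FAM labelling, HpaI digestion and capillary electrophoresis; TAL basal promoter serves as background control, fitted bidirectionally versus DMSO.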

[12] = ATG_TGFb_CIS: Attagene CIS-FACTORIAL HepG2 Assay for human Transforming Growth Factor (TGF) (AID 2282967); conditions: HepG2 Attagene CIS TGFb reporter, mRNA transcription; actives raise or lower the signal
In short: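 Bidirectional fitting relative to DMSO gave the endpoint. Underlying data: reporter mRNA from HepG2 cells carrying transiently transfected cis-regulated reporter constructs, harvested 24 h after dosing and analyzed by RT-PCR and capillary electrophoresis.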

[13] = ATG_VDRE_CIS: Attagene CIS-FACTORIAL HepG2 Assay for human Vitamin D Receptor Element (VDRE) (AID 2282968); conditions: HepG2 VDRE cis-reporter transcription, actives raise or lower the signal
In short: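 Transiently transfected HepG2 cells carrying cis-regulated reporter transcription units were exposed for 24 h. Reporter mRNA was measured by RT-PCR with fluorescent labelling and capillary electrophoresis, and fitted in both directions against DMSO.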

[14] = molecular target: X-box-binding protein 1 (Homo sapiens) (UniProt P17861); experiment: ATG_Xbp1_CIS: Attagene CIS-FACTORIAL HepG2 Assay for human X-box Binding Protein 1 (XBP1) (AID 2282972); conditions: HepG2 XBP1 cis-element reporter, Attagene multiplex; actives raise or lower the signal
In short: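 HepG2 cells transiently transfected with cis-regulated multiple reporter transcription units; endogenous transcription factor activity measured 24 hours after chemical dosing. Reporter mRNA quantified by RT-PCR, 6-FAM primer extension, HpaI digestion and capillary electrophoresis; bidirectional fitting versus DMSO.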

[15] = ATG_M_19_TRANS: Attagene TRANS-FACTORIAL HepG2 Assay for M19 Transcription Factor (Internal Marker) (AID 2282974; active = hit-call score of the fitted dose curve at least 0.9, where 1 is the maximum); conditions: HepG2 Attagene TRANS-FACTORIAL M19 internal marker reporter
In short: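 HepG2 transiently transfected with GAL4-UAS multiplex reporter constructs, exposed 24 h; reporter RNA quantified by RT-PCR, 6-FAM labeling, HpaI digestion and capillary electrophoresis; internal background marker fitted upward versus DMSO.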

[16] = ATG_GAL4_TRANS: Attagene TRANS-FACTORIAL HepG2 Assay for GAL4 (Internal Marker) (AID 2282976; active = hit-call score of the fitted dose curve at least 0.9, where 1 is the maximum); conditions: HepG2 Attagene TRANS GAL4 internal marker reporter
In short: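 Background-control readout: GAL4-UAS reporter transcript in transiently transfected HepG2 cells after 24 h compound exposure. Measured by RT-PCR, 6-FAM primer extension, HpaI digest and capillary electrophoresis; gain-of-signal fit versus DMSO.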

Chain of X-box-binding protein 1 (Homo sapiens) (P17861 whole entry, looked up): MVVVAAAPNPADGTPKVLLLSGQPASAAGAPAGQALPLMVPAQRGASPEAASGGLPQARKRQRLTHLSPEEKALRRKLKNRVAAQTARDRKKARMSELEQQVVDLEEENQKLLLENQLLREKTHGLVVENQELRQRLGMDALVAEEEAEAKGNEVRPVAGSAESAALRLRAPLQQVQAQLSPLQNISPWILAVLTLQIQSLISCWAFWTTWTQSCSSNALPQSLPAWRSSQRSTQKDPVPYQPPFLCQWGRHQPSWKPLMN
Chain of Signal transducer and activator of transcription 3 (Homo sapiens) (P40763 whole entry, looked up): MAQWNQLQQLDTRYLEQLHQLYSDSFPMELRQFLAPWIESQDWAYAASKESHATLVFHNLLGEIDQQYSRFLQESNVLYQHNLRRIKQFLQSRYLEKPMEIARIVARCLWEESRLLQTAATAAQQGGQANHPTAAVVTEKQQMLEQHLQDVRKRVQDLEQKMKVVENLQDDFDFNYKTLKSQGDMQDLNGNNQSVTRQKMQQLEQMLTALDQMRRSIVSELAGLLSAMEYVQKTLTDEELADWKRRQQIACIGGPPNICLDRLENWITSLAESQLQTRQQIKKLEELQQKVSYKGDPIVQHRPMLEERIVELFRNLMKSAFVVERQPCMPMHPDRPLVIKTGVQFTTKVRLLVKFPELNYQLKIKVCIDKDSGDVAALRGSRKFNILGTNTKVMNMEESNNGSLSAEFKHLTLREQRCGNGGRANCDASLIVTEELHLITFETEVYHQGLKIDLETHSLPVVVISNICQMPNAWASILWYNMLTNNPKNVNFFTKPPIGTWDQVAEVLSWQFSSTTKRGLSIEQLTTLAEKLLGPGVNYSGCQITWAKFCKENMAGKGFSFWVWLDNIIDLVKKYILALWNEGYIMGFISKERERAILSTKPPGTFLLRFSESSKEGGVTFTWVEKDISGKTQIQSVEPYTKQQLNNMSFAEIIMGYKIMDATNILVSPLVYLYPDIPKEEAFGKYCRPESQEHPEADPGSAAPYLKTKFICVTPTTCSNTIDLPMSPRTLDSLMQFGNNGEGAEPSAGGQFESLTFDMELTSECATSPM
Chain of Transcription factor Sp1 (Homo sapiens) (P08047 whole entry, looked up): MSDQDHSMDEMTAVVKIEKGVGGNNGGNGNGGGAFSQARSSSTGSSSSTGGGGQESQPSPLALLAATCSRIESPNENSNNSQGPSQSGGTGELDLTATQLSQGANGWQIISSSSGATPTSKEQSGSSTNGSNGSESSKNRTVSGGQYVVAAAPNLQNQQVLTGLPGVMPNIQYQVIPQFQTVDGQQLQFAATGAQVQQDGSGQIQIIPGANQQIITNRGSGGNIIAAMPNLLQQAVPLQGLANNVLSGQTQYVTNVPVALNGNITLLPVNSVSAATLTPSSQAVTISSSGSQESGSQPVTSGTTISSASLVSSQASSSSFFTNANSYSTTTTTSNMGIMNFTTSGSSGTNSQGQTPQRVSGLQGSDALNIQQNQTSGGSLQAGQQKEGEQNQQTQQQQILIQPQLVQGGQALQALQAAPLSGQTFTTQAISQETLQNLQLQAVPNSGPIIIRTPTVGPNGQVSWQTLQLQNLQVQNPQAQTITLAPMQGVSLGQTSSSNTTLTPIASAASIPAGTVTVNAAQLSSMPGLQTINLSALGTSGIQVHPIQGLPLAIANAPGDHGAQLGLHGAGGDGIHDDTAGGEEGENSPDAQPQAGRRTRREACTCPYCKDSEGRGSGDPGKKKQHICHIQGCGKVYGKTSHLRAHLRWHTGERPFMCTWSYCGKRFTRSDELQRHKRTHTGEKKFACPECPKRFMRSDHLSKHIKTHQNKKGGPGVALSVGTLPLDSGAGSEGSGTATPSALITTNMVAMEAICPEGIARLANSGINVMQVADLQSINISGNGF
Chain of Paired box protein Pax-6 (Homo sapiens) (P26367 whole entry, looked up): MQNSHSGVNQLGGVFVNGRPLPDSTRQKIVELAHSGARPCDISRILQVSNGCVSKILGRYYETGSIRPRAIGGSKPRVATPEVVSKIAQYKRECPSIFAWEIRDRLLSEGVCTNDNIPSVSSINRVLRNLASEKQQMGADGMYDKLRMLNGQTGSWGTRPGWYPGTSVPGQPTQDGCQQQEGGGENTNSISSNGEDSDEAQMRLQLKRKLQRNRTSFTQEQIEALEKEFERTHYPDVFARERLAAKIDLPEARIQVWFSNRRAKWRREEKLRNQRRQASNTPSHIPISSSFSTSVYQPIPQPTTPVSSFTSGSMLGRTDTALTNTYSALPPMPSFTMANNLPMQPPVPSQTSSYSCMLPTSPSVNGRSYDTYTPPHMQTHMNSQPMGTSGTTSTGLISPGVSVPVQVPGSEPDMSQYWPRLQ

SMILES	outcome [1]	AC50 [2]	outcome [3]	outcome [4]	outcome [5]	AC50 [6]	AC50 [7]	outcome [8]	outcome [9]	outcome [10]	outcome [11]	outcome [12]	outcome [13]	outcome [14]	outcome [15]	outcome [2]	outcome [6]	outcome [7]	outcome [16]
CCc1cc(C(C)(C)C)c(O)c(C(C)(C)C)c1	inactive	8.94 µM (active)	inactive	inactive	inactive	33.4 µM (active)	59.9 µM (active)	inactive	inactive	inactive	inactive	inactive	inactive	inactive	inactive	–	–	–	–
CCOC(=O)CC(C)O (stereo unspecified)	inactive	–	inactive	inactive	inactive	–	–	inactive	inactive	inactive	inactive	inactive	inactive	inactive	inactive	inactive	inactive	inactive	inactive
O=C(Nc1ccc([N+](=O)[O-])cc1)Nc1ccc([N+](=O)[O-])cc1 (tested in a mixture with another compound)	inactive	–	inactive	inactive	inactive	–	–	inactive	inactive	inactive	inactive	inactive	inactive	inactive	–	inactive	inactive	inactive	–
OCc1cccc(Oc2ccccc2)c1	inactive	27.4 µM (active)	inactive	inactive	inactive	–	–	inactive	inactive	inactive	inactive	inactive	inactive	inactive	inactive	–	inactive	inactive	inactive
